In ChEMBL document CHEMBL3988442, “University of Dundee, Small-Polar-MMV Screening Library” (2021) one finds Percent Effect and PXC50 data, which are given here for five compounds.

For some assays here: Results with a measured potency or affinity are listed apart.

Experiment [1] concerns the target Protein translocase subunit SecA (Escherichia coli (strain K12)) (UniProt P10408). Kind of experiment: Assay to Identify E. coli SecA ATPase Inhibitors. The experiment is classed as functional. To be noted: 30 µM. The arrangement: scale not given: direction of the effect not stated beside the values.
Experiment [2] deals with T1, Ubiquitin-activating enzyme e1, putative (Leishmania donovani (strain BPK282A1)) (UniProt E9BSI1).
T1 sequence (whole entry): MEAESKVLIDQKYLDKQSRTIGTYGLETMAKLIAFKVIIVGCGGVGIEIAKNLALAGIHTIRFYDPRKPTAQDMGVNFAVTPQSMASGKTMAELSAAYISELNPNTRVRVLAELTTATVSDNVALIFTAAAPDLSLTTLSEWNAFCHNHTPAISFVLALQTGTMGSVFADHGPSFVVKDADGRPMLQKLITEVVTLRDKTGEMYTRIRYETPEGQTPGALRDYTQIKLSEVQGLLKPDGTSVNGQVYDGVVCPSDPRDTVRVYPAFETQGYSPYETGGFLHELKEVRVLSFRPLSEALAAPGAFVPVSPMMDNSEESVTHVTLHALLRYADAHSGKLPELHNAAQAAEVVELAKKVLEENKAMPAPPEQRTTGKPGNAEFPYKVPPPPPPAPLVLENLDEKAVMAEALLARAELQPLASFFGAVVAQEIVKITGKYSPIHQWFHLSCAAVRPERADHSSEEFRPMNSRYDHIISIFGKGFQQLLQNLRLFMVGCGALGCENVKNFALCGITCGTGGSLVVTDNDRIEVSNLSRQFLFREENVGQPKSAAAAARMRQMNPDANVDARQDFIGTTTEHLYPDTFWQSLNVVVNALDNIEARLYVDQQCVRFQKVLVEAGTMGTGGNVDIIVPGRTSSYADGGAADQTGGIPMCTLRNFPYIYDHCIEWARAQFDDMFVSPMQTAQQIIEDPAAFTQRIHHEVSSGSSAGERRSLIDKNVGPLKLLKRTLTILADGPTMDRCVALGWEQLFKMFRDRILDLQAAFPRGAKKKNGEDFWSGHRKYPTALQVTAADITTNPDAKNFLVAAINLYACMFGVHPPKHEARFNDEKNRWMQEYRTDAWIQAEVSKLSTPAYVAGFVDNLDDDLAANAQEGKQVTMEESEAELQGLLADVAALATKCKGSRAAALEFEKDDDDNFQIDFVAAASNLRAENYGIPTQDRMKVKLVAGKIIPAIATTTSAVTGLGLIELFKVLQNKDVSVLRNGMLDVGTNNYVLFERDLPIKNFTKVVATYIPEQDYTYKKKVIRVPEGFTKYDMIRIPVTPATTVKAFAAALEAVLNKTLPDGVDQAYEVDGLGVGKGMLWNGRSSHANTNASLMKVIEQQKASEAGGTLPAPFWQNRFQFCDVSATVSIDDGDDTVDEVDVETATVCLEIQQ
Kind of experiment: Leishmania donovani Ubiquitin Activating Enzyme (LdE1). To be noted: 30 µM. The arrangement: scale not given: direction of the effect not stated beside the values. The experiment is classed as functional.

In experiment [3] the target is AMP-activated protein kinase, AMPK (Homo sapiens) (UniProt P54646+O43741+P54619+Q9UGJ0+Q9Y478+Q13131+Q9UGI9). Briefly: AMP-dependent Kinase enzyme assay. An in vitro enzyme assay that detects ADP turnover that is directly proportional to AMPK activity. This uses naive AMPK that is activated during the assay with MK-8722. The experiment is classed as functional. The arrangement: scale not given: direction of the effect not stated beside the values. To be noted: 30 µM.

Experiment [4] deals with Sialic acid-binding Ig-like lectin 9 (Homo sapiens) (UniProt Q9Y336). Kind of experiment: Hs-Siglec9 ALPHAscreen SOP 20170721. The arrangement: scale not given: direction of the effect not stated beside the values. The note with it: 10 µM. Background: Alpha assays give light when donor and acceptor beads are brought close together.
Sialic acid-binding Ig-like lectin 9 (Homo sapiens), sequence (Q9Y336 whole entry): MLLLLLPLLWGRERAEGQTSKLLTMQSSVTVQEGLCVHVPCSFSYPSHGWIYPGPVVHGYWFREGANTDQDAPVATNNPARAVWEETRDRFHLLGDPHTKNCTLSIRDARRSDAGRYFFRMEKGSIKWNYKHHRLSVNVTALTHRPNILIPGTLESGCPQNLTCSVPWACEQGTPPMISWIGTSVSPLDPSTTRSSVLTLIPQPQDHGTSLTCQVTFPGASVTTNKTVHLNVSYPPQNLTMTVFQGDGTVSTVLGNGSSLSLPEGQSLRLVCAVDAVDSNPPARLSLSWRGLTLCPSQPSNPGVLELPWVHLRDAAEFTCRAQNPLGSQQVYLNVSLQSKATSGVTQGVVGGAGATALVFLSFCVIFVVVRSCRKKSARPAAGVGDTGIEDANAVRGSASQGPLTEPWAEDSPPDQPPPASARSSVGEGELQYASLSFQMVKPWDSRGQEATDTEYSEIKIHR
Experiment [5] has as its system Trypanosoma cruzi. Kind of experiment: Trypanosoma cruzi phosphomannomutase and mannose-1-phosphate guanylyltransferase assay. The note with it: 10 µM. The experiment is classed as functional. The arrangement: scale not given: direction of the effect not stated beside the values.
The target of experiment [6] is T2, Arginase-2, mitochondrial (Homo sapiens) (UniProt P78540).
T2 sequence (whole entry): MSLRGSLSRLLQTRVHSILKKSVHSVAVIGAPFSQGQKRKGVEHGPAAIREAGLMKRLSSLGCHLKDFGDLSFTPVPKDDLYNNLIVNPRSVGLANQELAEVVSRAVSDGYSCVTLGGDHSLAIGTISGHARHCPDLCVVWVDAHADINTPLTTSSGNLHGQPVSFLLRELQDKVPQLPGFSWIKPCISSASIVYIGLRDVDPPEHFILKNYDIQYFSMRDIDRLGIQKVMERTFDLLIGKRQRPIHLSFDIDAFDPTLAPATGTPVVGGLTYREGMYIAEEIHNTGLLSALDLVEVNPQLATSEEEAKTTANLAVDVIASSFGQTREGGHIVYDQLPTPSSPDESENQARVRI
Briefly: in vitro enzyme assay to detect the production of urea directly proportional to the activity of Arginase II. The experiment is classed as functional. More on the design: scale not given: in the data most compounds retested in dose-response had high values.

Experiment [7] addresses T3, Proteasome subunit beta (Trypanosoma cruzi) (UniProt O96673).
T3 sequence (whole entry): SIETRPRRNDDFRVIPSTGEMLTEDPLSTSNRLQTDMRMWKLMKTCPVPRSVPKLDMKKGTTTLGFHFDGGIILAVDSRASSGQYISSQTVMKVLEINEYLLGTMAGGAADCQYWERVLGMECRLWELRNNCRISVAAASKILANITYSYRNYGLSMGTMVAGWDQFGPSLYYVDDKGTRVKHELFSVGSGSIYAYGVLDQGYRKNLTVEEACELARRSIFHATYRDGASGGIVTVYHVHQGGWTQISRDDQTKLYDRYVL
Kind of experiment: Trypanosoma cruzi proteasome chymotrypsin-like activity (TcProtChymo) assay. The experiment is classed as functional. More on the design: scale not given: in the data most compounds retested in dose-response had high values. To be noted: 9.37 µM.

The species entered for experiment [8] is Homo sapiens. Briefly: To identify inhibition of the IFN signalling (Jak-Stat) pathway via expression of an eGFP reporter gene under the control of an IFN-stimulated response element (ISRE) containing MxA promoter. The experiment is classed as functional. More on the design: scale not given: direction of the effect not stated beside the values. The note with it: 30 µM. (In general: Reporter assays use an easily measured gene product as a stand-in for the process of interest.)

For experiment [9], the target named is T4, Tyrosyl-tRNA synthetase, putative (Trypanosoma cruzi (strain CL Brener)) (UniProt Q4DSP6).
T4 sequence (whole entry): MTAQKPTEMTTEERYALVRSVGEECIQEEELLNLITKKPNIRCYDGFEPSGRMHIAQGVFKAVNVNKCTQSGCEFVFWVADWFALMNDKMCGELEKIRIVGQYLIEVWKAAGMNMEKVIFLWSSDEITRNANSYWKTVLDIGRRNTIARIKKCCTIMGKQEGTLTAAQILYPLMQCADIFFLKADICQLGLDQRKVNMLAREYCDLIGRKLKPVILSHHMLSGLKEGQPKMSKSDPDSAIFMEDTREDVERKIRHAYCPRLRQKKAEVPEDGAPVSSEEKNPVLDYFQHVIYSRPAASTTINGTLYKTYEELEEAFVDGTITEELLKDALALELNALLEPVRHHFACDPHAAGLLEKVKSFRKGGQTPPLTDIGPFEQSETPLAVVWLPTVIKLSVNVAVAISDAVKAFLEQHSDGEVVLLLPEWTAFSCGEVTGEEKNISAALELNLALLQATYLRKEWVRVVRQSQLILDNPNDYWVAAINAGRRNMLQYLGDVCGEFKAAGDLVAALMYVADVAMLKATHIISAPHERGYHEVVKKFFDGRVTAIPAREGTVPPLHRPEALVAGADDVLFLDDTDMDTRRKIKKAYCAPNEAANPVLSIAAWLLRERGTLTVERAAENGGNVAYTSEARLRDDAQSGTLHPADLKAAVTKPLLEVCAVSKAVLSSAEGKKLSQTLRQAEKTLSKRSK
Kind of experiment: Trypanosoma cruzi tyrosyl tRNA synthetase (TcYRS) _High Tyrosine SOP. The experiment is classed as functional. The note with it: 30 µM. The arrangement: scale not given: in the data most compounds retested in dose-response had high values.

Experiment [10] has as its target T4, Tyrosyl-tRNA synthetase, putative (Trypanosoma cruzi (strain CL Brener)). Briefly: Trypanosoma cruzi tyrosyl tRNA synthetase (TcYRS) SOP. To be noted: 30 µM. The arrangement: scale not given: direction of the effect not stated beside the values. The experiment is classed as functional.
Experiment [11] deals with Chromo domain-containing protein 1 (Saccharomyces cerevisiae (strain ATCC 204508 / S288c) (Baker's yeast)) (UniProt P32657). Kind of experiment: ScCHD-1 Enzyme Inhibition Assay. To be noted: 30 µM. The arrangement: scale not given: in the data most compounds retested in dose-response had high values. The experiment is classed as functional.
Chromo domain-containing protein 1 (Saccharomyces cerevisiae (strain ATCC 204508 / S288c) (Baker's yeast)), sequence (P32657 whole entry, the tested form may be a part): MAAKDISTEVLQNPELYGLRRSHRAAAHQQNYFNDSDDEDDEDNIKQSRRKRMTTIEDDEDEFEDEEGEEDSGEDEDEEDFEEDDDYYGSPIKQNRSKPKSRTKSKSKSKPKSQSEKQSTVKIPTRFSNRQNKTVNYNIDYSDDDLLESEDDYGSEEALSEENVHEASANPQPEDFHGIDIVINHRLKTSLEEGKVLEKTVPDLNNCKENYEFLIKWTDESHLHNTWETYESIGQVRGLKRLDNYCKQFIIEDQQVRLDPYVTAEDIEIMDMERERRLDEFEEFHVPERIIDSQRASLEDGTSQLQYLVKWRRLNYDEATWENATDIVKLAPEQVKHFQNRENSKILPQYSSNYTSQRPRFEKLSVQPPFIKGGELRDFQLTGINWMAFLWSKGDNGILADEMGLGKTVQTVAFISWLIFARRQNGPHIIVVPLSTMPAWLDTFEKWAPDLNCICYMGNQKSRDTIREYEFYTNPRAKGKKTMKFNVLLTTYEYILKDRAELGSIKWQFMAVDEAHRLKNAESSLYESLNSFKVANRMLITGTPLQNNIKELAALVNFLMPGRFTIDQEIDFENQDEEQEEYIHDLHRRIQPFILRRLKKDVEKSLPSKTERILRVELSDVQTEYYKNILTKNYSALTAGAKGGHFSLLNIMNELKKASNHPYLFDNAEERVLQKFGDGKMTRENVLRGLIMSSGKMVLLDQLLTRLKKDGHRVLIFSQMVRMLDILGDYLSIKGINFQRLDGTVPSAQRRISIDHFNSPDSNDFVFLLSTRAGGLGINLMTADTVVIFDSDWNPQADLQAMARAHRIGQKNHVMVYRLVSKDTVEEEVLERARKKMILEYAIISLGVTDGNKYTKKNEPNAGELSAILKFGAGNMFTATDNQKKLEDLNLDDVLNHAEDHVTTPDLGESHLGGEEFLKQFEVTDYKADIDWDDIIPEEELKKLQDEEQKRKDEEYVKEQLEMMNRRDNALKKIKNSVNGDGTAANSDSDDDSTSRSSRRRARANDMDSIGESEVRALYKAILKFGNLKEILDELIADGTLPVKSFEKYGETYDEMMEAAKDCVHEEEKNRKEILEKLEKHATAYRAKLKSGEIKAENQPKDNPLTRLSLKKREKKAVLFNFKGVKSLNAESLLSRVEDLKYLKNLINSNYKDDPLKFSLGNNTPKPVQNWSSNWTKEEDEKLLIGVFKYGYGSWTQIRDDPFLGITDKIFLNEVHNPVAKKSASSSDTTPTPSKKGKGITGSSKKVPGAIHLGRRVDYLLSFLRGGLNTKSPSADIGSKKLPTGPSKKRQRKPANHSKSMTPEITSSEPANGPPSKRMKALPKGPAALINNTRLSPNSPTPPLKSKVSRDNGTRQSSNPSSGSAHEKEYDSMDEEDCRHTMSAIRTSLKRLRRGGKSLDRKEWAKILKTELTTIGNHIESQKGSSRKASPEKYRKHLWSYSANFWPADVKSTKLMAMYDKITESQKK
Experiment [12] has as its target T5, Methionyl-tRNA synthetase, putative (Leishmania donovani (strain BPK282A1)) (UniProt E9BF75).
T5 sequence (whole entry): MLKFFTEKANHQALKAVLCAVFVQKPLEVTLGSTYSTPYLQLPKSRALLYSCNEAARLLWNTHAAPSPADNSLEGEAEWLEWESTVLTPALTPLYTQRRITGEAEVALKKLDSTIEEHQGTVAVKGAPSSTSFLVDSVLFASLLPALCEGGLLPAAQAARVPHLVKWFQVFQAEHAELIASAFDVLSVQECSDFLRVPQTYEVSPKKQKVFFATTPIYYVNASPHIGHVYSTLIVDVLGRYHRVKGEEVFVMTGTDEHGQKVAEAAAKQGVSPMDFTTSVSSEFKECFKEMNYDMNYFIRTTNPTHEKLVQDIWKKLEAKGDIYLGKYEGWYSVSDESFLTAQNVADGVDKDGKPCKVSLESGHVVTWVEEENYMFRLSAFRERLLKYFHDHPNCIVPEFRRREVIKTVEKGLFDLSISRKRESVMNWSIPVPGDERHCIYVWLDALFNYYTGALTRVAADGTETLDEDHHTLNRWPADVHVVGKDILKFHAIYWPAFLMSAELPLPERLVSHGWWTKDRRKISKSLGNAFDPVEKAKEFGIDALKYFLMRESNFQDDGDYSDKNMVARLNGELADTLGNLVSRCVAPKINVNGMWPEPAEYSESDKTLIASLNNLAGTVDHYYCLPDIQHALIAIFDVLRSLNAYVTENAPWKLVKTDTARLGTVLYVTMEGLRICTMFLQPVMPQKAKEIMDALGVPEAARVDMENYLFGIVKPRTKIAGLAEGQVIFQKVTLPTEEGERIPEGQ
Kind of experiment: Leishmania donovani Methionine tRNA synthetase (LdMetRS):v7. Dose response assay. More on the design: conc 80 nM, time 150 minutes. The experiment is classed as functional.

Protein translocase subunit SecA (Escherichia coli (strain K12)), sequence (P10408 whole entry): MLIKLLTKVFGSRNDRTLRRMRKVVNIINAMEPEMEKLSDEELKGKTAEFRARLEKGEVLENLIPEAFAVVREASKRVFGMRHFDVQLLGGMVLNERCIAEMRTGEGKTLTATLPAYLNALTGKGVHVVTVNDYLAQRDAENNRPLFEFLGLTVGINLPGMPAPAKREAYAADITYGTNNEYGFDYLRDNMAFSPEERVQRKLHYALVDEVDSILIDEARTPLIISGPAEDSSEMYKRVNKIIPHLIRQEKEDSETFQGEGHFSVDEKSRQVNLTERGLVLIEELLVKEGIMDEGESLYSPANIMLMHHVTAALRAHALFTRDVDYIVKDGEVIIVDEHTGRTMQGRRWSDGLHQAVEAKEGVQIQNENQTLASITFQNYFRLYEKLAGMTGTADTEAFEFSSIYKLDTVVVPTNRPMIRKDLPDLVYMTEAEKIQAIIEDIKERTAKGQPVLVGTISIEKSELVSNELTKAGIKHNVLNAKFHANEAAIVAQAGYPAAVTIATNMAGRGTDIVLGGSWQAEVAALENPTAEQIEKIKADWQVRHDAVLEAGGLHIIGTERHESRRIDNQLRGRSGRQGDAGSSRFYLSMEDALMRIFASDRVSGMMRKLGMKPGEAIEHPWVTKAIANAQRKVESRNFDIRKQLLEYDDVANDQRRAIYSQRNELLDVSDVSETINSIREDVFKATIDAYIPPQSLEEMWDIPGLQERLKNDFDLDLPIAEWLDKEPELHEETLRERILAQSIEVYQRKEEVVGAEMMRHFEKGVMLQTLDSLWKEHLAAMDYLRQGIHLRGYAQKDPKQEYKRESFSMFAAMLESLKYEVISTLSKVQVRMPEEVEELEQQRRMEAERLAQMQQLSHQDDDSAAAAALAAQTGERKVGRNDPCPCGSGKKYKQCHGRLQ

In the case of `CSCC(=O)N1CCCC1c1noc(C2CC2)n1` (stereo not drawn), the Percent Effect in experiment [1] is -5.16%; in experiment [2], 10.7%; in [3], -6.47%; in experiment [4], 12.3%; in [5] it was 4.97%; in experiment [6] (30 µM), 4.87%. The Percent Effect in experiment [6] (33.3 µM) is 29.2%; in experiment [7], -1.92%; in experiment [8], 4.6%; in experiment [9], 0.546%; in experiment [10], 11.1%; in experiment [11], -16.6%.
On to `FC1(F)CCN(Cc2cccnc2)CC12CCN(c1ccccn1)C2` (stereo not drawn), for which the PXC50 in experiment [12] (MAX_EFFECT 12.14788732) and in [12] (MAX_EFFECT 12.35154394) was less than 4 throughout. For the same compound, the Percent Effect in experiment [1] is -2.18%; in [2], 16.2%; in experiment [3], 5.61%; in experiment [4] it was -2.07%; in experiment [5], -4.99%; in [6] (33.3 µM) it was 17.5%. Besides, the Percent Effect was 21.4% in experiment [7]; 33.7% in [8]; 1.08% in experiment [9]; 12.8% in experiment [10]; -3.06% in experiment [11].
In the case of `Cc1nc(NCc2nncn2C2CC2)c2c(CC(C)C)csc2n1`, the PXC50 in experiment [12] (MAX_EFFECT 9.660574413) and in [12] (MAX_EFFECT 12.53263708) was less than 4 each time. In experiment [3], the Percent Effect was -3.8%.
Turning to `FC1(F)CCN(Cc2ccncc2)CC12CCN(Cc1ccccn1)C2` (stereo not drawn), the PXC50 in experiment [12] (MAX_EFFECT 4.275534442) and in [12] (MAX_EFFECT 11.44366197) was less than 4 each time. Further, the Percent Effect is -7.03% in experiment [1]; 0% in [2]; -0.894% in experiment [3]; 2.49% in experiment [4]; -5.96% in [5]; 0.319% in [6] (33.3 µM). In addition, the Percent Effect in experiment [7] is 5.35%; in experiment [8] it was 17.3%; in experiment [9] it was -3.24%; in experiment [10], -5.13%; in experiment [11], -2.99%.
Turning to `CN(Cc1ccccn1)C1CC2(CCN(Cc3cccnc3)CC2)C1`, the Percent Effect in [1] is -7.24%; in experiment [2], 13.3%; in experiment [3], 5.22%; in experiment [4], -6.34%; in experiment [5], -10%; in experiment [6] (30 µM) it was -2.7%. For the same compound, the Percent Effect in experiment [6] (33.3 µM) was 0.233%; in [7], 9.6%; in experiment [8], 10.9%; in experiment [9] it was 4.25%; in [10], 11.5%; in experiment [11], -7.41%.
